APEX1 inh: blocks human APE1 abasic DNA cleavage; P27695; 0.35% of 350,000 active; recombinant APE1, TAMRA/BHQ-2 abasic DNA cleavage fluorescence; Potency, µM (top dose mostly 65.8 µM), without a hit: at the highest dose activity change, negative = inhibition, usual class: inhibitors; AID 2517;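 note: plate controls were vehicle for no effect and reference inhibitor for full effect; nearly all actives have a fitted effect of over 55% in size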
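Enzyme (0.75 nM final) and test compound are incubated 15 min at room temperature before adding 50 nM quenched THF abasic-site duplex. Cleavage dequenches TAMRA, followed at 525/598 nm over three reads one minute apart.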
L3MBTL1 inh: blocks human L3MBTL1; 0.66% of 230,000 active; AlphaScreen L3MBTL1–H3K9me1 peptide binding; Q9Y468; AID 485360; Potency, µM (highest dose often 57.1 µM), without a hit: at the highest dose activity, negative = inhibition, actives largely listed as inhibitors; note: nearly all actives have a fitted effect of over 60% in size
Target sequence (Q9Y468 whole entry, looked up): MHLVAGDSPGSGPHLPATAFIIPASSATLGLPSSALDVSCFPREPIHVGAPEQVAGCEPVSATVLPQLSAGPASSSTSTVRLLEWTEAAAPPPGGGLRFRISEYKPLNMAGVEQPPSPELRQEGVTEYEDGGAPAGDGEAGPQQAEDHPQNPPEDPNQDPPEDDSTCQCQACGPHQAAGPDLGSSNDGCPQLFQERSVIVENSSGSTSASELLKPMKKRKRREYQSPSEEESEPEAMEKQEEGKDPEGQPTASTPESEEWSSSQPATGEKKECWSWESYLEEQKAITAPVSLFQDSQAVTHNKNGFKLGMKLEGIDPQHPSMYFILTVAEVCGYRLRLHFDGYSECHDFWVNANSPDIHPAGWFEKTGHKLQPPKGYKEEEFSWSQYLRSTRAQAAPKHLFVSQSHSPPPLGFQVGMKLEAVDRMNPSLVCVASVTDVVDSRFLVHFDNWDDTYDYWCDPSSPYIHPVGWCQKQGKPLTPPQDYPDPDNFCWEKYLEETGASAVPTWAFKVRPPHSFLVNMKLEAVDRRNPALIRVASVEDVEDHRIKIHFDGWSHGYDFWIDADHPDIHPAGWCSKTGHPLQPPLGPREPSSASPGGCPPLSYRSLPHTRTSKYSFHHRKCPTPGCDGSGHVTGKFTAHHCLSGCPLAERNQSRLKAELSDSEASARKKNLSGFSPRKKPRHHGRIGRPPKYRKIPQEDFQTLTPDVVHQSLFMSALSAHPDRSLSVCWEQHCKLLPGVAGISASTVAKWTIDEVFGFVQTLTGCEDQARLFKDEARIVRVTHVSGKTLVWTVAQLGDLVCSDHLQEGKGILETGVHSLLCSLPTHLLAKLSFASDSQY
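Read-out is AlphaScreen signal from streptavidin donor and nickel chelate acceptor beads (10 ug/mL final each) bridging L3MBTL1 (50 nM) and biotinylated K9-monomethylated H3(1-15) peptide (75 nM), after 30 min compound exposure at room temperature.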
BLM inh: inhibitors of human Bloom syndrome helicase BLM; P54132; recombinant BLM DNA unwinding, fluorescence dequenching; Potency, µM (titrated, usually from 56.1 µM), for inactives: at the highest dose activity change, negative = inhibition, hits mostly inhibitors; 0.2% of 350,000 active; AID 2528;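 note: plate controls were vehicle for no effect and no enzyme for full effect; nearly all actives have a fitted effect of over 35% in size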
RECQ1 inh-1: inhibitors of human RECQ1 DNA helicase | 0.54% of 240,000 active | Potency, µM (highest dose often 57.3 µM), inactives show top-dose activity, negative = inhibition, usual class: inhibitors | AID 2549 | RECQ1 DNA unwinding, red fluorescence kinetic read;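 note: plate controls were vehicle for no effect and no enzyme for full effect; nearly all actives have a fitted effect of over 30% in size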
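50 nM RECQ1T1 preincubated 15 min with compound in Tris pH 8.0 buffer with MgCl2, DTT, Tween-20 and 2.5 ug/ml poly(dI-dC); started with 200 nM TAMRA/BHQ-2 forked duplex and 2 mM ATP. Unwinding read as fluorescence (525/598 nm), two reads 2 h apart.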
RECQ1 inh conf: confirmation of human RECQ1 helicase inhibitors | shares compounds with RECQ1 inh-1 | RECQ1 helicase DNA unwinding, fluorescence | Potency, µM (doses to about 229 µM), for inactives: at the top dose activity change, negative = inhibition, actives largely listed as inhibitors | 28% of 610 active | AID 2708; note: nearly all actives have a fitted effect of over 45% in size
RECQ1 ADP FP: displaces ADP in a fluorescence polarization counter-screen for RECQ1 hits. shares compounds with RECQ1 inh-1. ADP fluorescence polarization displacement counterscreen. Potency, µM (titrated, usually from 228 µM), for inactives: top-dose activity change, negative = inhibition, hits mostly inhibitors. 27% of 530 active; note: nearly all actives have a fitted effect of over 45% in size
RECQ1 inh-2: RECQ1 helicase inhibition confirmed, round 2. shares compounds with RECQ1 inh-1. recombinant RECQ1 DNA unwinding, red fluorescence. Potency, µM (doses to about 119 µM), for the others: at the top dose activity, negative = inhibition, most hits filed as inhibitors. 15% of 1,100 active; note: nearly all actives have a fitted effect of over 50% in size
The depositor's hits bear a star; i = inactive; u = inconclusive; x = no result shown; ! = not confirmed by another sample; [ ] = remark or other dose. This is a sample that favours compounds with a hit; in the whole collection about 0.78% have one here. Calls come from the whole dose curve; as a rule, active = well fitted curve in the direction sought with a large enough effect; inconclusive = small, poorly fitted or top-dose-only effect, or another doubt; inactive = no such curve, though single readings can be large; an effect the other way counts as inactive or inconclusive. Unless noted, % is set by controls: 0 for no effect and ±100 for the full control effect; potency is the fitted concentration of half-maximal effect.

SMILES	APEX1 inh	L3MBTL1 inh	BLM inh	RECQ1 inh-1	RECQ1 inh-2	others
CCCOc1ccccc1C(=O)Nc1nc2c(s1)CCCC2	x	x	-2.1%	x	x
Cc1ccc(C)c(NC(=O)c2cc(S(=O)(=O)NCCc3ccccc3)ccc2F)c1	x	x	-7.2%	x	x
COc1ccc(S(=O)(=O)Nc2cc(OC)cc3cccnc23)cc1	-2.3%	x	0.1%	-1.1%	x
CN(C)c1ccc(NC(=O)CSc2nnc(-c3ccco3)c(-c3ccco3)n2)cc1	-18.2%	x	-7.7%	x	x
O=C1OC2(c3ccc(O)cc3Oc3cc(O)ccc32)c2ccccc21	28.2µM*	x	35.5µM*	31.6µM*	79.4µM*
CN(Cc1ccco1)S(=O)(=O)c1ccc2c(c1)CCN2C(=O)CCC(=O)O	5.2%	6.2%	0.9%	-6.2%	x	RECQ1 inh conf=2.7%;RECQ1 ADP FP=-0.1%
Cc1cc(O)c(-c2cc(O)c(C)cc2O)cc1O	-4.4%	-20.5%	-3.9%	i	x
COc1ccccc1NC(=O)C12CC3CC(C1)CC(c1ccc(C)cc1)(C3)C2	-2.0%	12.3%	-5.3%	31.6µM*	-13.7%
NC(=O)C1CCN(c2nc(-c3ccccc3[N+](=O)[O-])cs2)CC1	13.5%	x	x	x	x
O=C1Nc2ccccc2C1=Nc1cccc([N+](=O)[O-])c1	-11.2%	x	-1.7%	x	x
COC(=O)CCCC1=CC2=CC(=O)C(C)(OC(=O)C3CCCC3)C(=O)C2=CO1 (configuration not stated)	2.0%	x	-1.1%	u	x
O=C(Cn1cnc2sc(-c3ccccc3)cc2c1=O)NCc1ccccc1	18.2%	x	-11.9%	i	x
O=C(O)CCCNc1cc(N2CCN(C(=O)c3ccco3)CC2)c2noc3c2c1C(=O)c1ccccc1-3	u	x	-29.1%	x	x
COc1cccc(Cn2c(=O)n(CC3CCC(C(=O)N4CCCCC4)CC3)c(=O)c3sccc32)c1 (configuration not stated)	x	x	-3.5%	x	x
O=C1C=C(NCCO)C(=O)c2cnccc21	u	x	u	-3.6%	x
O=C1c2nc3cc(-c4ccco4)[nH]n3c(=O)c2CN1Cc1ccccc1	-4.1%	u	u	11.2µM*	-9.8%	RECQ1 inh conf=u;RECQ1 ADP FP=63.1µM*
CC1(OC(=O)c2cnc3ccccc3n2)C(=O)C=C2C=C(C3CC3)OC=C2C1=O (configuration not stated)	-4.4%	x	-0.5%	12.6µM*	-27.4%
CC(=O)N1c2ccc(S(=O)(=O)N(C)Cc3ccco3)cc2CC1C (configuration not stated)	1.1%	x	-2.8%	x	x
Cc1cc(C)cc(-n2ccnc2SCC(=O)Nc2nnc(C)s2)c1	x	x	-0.1%	x	x
Cc1noc(C)c1-c1ccc2ncnc(NCc3cccc(Cl)c3)c2c1	-7.7%	x	2.1%	i	x
COc1cccc(C(=O)Nc2cccc(C(=O)NC3=NN(c4c(Cl)cc(Cl)cc4Cl)C(=O)C3)c2)c1	5.9%	u	-25.9%	31.6µM*	u
COc1ccc(-c2nc3c(c4c2C[C@H](c2ccccc2)OC4)CN(S(=O)(=O)c2ccc(Cl)c4nonc24)CC3)c(C)c1	-1.1%[12.4 µM]	x	-4.8%[12.4 µM]	-6.4%[11.5 µM]	x
COc1c(Cl)cc(C(=O)NN)cc1Cl	-0.8%	13.5%	-5.2%	i	x
O=S(=O)(c1ccc2ccccc2c1)N1CCOCC1	29.5%	x	0.0%	x	x
COc1ccc(-c2cc(C(F)(F)F)nc(SCC(=O)NC(C)c3ccccc3)n2)cc1 (configuration not stated)	x	x	-3.2%	x	x
O=C1CSC(=S)N1Cc1cccnc1	u	x	-5.7%	25.1µM*	u
OC1OC[C@H](O)[C@@H](O)[C@H]1O (some centres not stated)	-2.1%	x	0.3%	-5.2%	x
O=c1oc2ccccc2c2oc3cc(O)c(O)cc3c12	u	u	10µM*!	25.1µM*	35.5µM*
